Experiment [1] is described as follows: qHTS assay for measurement of the activity of small molecule inhibitors on Zika virus induced Caspase-3 activity in human iPSC derived neural progenitor cells (hNPCs) (AID 1224857). Further: nearly all actives have a fitted effect of over 65% in size. Further: potency means the concentration at half of the fitted maximal effect. The method in brief:
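Zika virus (2 FFU/cell) infection of human iPSC-derived NPCs, 6 h, following 1 h compound preincubation. Read-out: Caspase-Glo 3/7 luminescence.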

Experiment [2] can be described thus: qHTS assay for measurement of the activity of small molecule inhibitors on Zika virus induced Caspase-3 activity in human astrocytoma cells (AID 1224859). Further: potency means the concentration at half of the fitted maximal effect. In short, it runs like this:
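Caspase activation in ZIKV-infected SNB-19 cells (2 FFU/cell, 6 h) measured by Caspase-Glo 3/7 luminescence after 30 min RT; compound pre-incubated 1 h; normalised to uninfected and infected controls.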
Background: In qHTS, concentration-response curves come from the screen itself.

Experiment [3] can be described thus: qHTS Screen of the MIPE 4.0 Collection Against Ewings Sarcoma (RDES) (AID 1259252). Further: nearly all actives have a fitted effect of over 35% in size. Further: potency means the concentration at half of the fitted maximal effect. The method in brief:
(§1)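 Measured: ATP luminescence (CellTiter-Glo) 10 min after reagent addition, following 48 h drug treatment. Relative luciferase units converted to percent activity, with no-cell wells as full and DMSO wells as zero inhibition.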

A short description of experiment [4]: qHTS Screen of the MIPE 4.0 Collection Against Ewings Sarcoma (TC71) (AID 1259253). Further: nearly all actives have a fitted effect of over 40% in size. Further: potency means the concentration at half of the fitted maximal effect. The method in brief:
as §1

Experiment [5] is described as follows: qHTS Screen of the MIPE 4.0 Collection Against Ewings Sarcoma (EW8) (AID 1259255). Further: nearly all actives have a fitted effect of over 35% in size. Further: potency means the concentration at half of the fitted maximal effect. The method in brief:
as §1

Experiment [6] in a line: P-glycoprotein substrates identified in KB-8-5-11 adenocarcinoma cell line, qHTS therapeutic library screen (AID 1346987). Further: nearly all actives have a fitted effect of over 65% in size. Further: potency means the concentration at half of the fitted maximal effect. In short, it runs like this: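 KB-8-5-11: colchicine-selected sub-line of KB-3-1 over-expressing P-gp; assay medium lacked colchicine. 72 h drug exposure at 37 degree C, CellTiter-Glo.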
Experiment [7] is described as follows: NS1 protein of Zika virus - qHTS assay to identify small molecule inhibitors in human HEK 293 cells (AID 1347053). Further: nearly all actives have a fitted effect of over 55% in size. Further: potency means the concentration at half of the fitted maximal effect. The method in brief: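 HEK 293; 20 h pre-culture, 37 C/5% CO2; cpd 1 h pre-infection; ZIKV MR766, MOI = 0.5, 24 h, 37 C; TR-FRET NS1 readout (two anti-NS1 Abs); norm. to no-virus vs infected.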
Experiment [8] can be described thus: Identifying Small Molecule Inhibitors of Pancreatic Cancer Stem Cells (SN12C, Adherent) (AID 1259358).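 Further: cell survival measured after 48 h of compound exposure.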 Further: potency means the concentration at half of the fitted maximal effect. In short, it runs like this:
(§2)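 After a 4 h attachment period, compounds were pinned into wells and cultures held 48 h under standard incubator conditions. Viability was then measured as CellTiter-Glo luminescence following 10 min at room temperature.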

Experiment [9] in a line: Identifying Small Molecule Inhibitors of Pancreatic Cancer Stem Cells (A278, Adherent) (AID 1259361).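 Further: viability read after 48 h compound exposure; nearly all actives have a fitted effect of over 35% in size.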 In short, it runs like this: as §2
Experiment [10] in a line: qHTS assay to identify small molecule inhibitors of chordoma cells - UCH-2 (AID 1259356). Further: series mostly up to about 46 µM.
A short description of experiment [11]: P-glycoprotein substrates identified in KB-3-1 adenocarcinoma cell line, qHTS therapeutic library screen (AID 1346986). Further: nearly all actives have a fitted effect of over 60% in size.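 Further: potency means the concentration at half of the fitted maximal effect; potency is for cytotoxicity meaning loss of cell viability.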 In short, it runs like this:
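KB-3-1 parental cells and P-gp-overexpressing KB-8-5-11 (colchicine omitted during assay) plated at 500 cells/well, dosed in dose-response, incubated 72 h at 37 degree C. CellTiter-Glo luminescence read; KB-8-5-11 also tested with tariquidar.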

Experiment [12] can be described thus: qHTS Screen of the MIPE 4.0 Collection Against Ewings Sarcoma (TC32) (AID 1259256). Further: nearly all actives have a fitted effect of over 45% in size. Further: potency means the concentration at half of the fitted maximal effect. The method in brief:
as §1

Experiment [13] is described as follows: qHTS assay to identify small molecule inhibitors of chordoma cells - UCH-1 (AID 1259355). Further: nearly all actives have a fitted effect of over 55% in size. In short, it runs like this:
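Luminescent ATP read-out (CellTiter-Glo, 30min at room temperature) measured viability of UCH-1 cells exposed for 48hr to test drugs at 15 concentrations, co-dosed with a five-agent combination of auranofin, camptothecin, doxorubicin, rubitecan and topotecan.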

A short description of experiment [14]: Identifying Small Molecule Inhibitors of Pancreatic Cancer Stem Cells (Panc1, Spheroid) (AID 1259359).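 Further: compound exposure lasted 48 h before reading.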 Further: potency means the concentration at half of the fitted maximal effect. The method in brief:
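Adherent (2D) versus sphere (3D) formats; spheres generated 14 d in SCM beforehand. Compound transferred by pin tool after 4 h, 48 h incubation, CellTiter-Glo endpoint.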

Experiment [15] can be described thus: Identifying Small Molecule Inhibitors of Pancreatic Cancer Stem Cells (SN12C, Spheroid) (AID 1259360). Further: potency means the concentration at half of the fitted maximal effect. The following applies: Potency: SN12C spheroid viability. In short, it runs like this: (§3)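 Monolayer and spheroid cultures are compared. Spheroids form over 14 days in stem cell medium on hydrogel-coated low-attachment plates, then are exposed to compound for 48 h before CellTiter-Glo luminescence.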

Experiment [16] can be described thus: Identifying Small Molecule Inhibitors of Pancreatic Cancer Stem Cells (Panc1, Adherent) (AID 1259362). Further: potency means the concentration at half of the fitted maximal effect. As to conditions: Potency: viability. The method in brief: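 Luminescent ATP readout (CellTiter-Glo) quantifies surviving cells after a 48 h drug incubation. Normalization uses DMSO wells as no inhibition and media-only wells as full inhibition; bortezomib served as positive control.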

Experiment [17] can be described thus: Identifying Small Molecule Inhibitors of Pancreatic Cancer Stem Cells (A2780, Spheroid) (AID 1259357).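 Further: potency means the concentration at half of the fitted maximal effect; compound exposure lasted 48 h before the ATP luminescence read.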 The following applies: Potency: A2780 spheroid viability. In short, it runs like this: as §3

Structures are written as SMILES. “And” between values parts separate entries of the source, which are not always exact repeats. Equal entries are not always repeated. Records with an inconclusive call do not appear. More than one record can exist for a structure, and the calls need not agree. The source made the active and inactive calls. The call rests on the fitted dose curve; in most records, active means well fitted curve in the direction sought with a large enough effect; inconclusive means small, poorly fitted or top-dose-only effect, or another doubt; inactive means no such curve, though single readings can be large; an effect the other way counts as inactive or inconclusive.

As for `CC(C)CC(=O)Nc1n[nH]c2c1CN(C(=O)C1CCN(C)CC1)C2(C)C`, the Potency result in [1], in experiment [2] and in experiment [6] was “inactive” in each case. Further, the Potency in [3] is 296 nM (active); in [4], 743 nM (active); in [5], 1.32 µM (active); in experiment [7] it was 26400 nM (active).

With `O=C(O)c1ccc2cc(-c3ccc(O)c(C45CC6CC(CC(C6)C4)C5)c3)ccc2c1`, the Potency result in experiment [1] and in experiment [2] was “inactive” throughout. The Potency was 1320 nM (active) in experiment [3]; 590 nM (active) in [4]; 1.66 µM (active) in [5]; 2.64 µM (active) in experiment [8]; 590 nM (active) in [7]. For the same compound, the IC50 (viability decrease) in experiment [9] is 935 nM (active).

Regarding `Nc1ccn([C@@H]2O[C@H](CO)[C@H](O)C2(F)F)c(=O)n1`, the Potency result in experiment [1] and in experiment [2] was “inactive” throughout. In addition, the Potency in experiment [3] was 52.6 nM (active); in experiment [4], 41.8 nM (active); in experiment [5], 0.0166 µM (active); in experiment [7], 743 nM (active). The outcome in experiment [10] was inactive.

Take `CCCCOc1c(C(=O)c2c(F)cc(C)cc2F)cnc2n[nH]cc12`: the Potency entry in experiment [1], in experiment [2], in experiment [6] and in [7] was “inactive” throughout. The Potency is 2960 nM (active) in experiment [3]; 2960 nM (active) in [4]; “inactive and 3.66 µM (active)” in [11].

With `Cn1cc(-c2ccncc2)c(-c2ccc(OCc3ccc4ccccc4n3)cc2)n1`, the Potency result in [1], in experiment [2] and in experiment [7] was “inactive” each time. The Potency in experiment [3] was 16600 nM (active); in experiment [4], 16600 nM (active); in experiment [12] it was 16.6 µM (active); in experiment [6], 20.6 µM (active).

Consider `CC(O)C1C(=O)N2C(C(=O)O)=C(SC3CNC(C(=O)N(C)C)C3)C(C)C12` (stereo unspecified), for which the Potency entry in [1], in [2], in [3], in experiment [4], in [11] and in experiment [6] was “inactive” throughout. Besides, in [7], the Potency entry was “inactive”.

Turning to `O=c1[nH]c(=O)n(C2CCCO2)cc1F` (stereo unspecified), the Potency result in [1], in experiment [2], in experiment [3], in experiment [5], in [12] and in experiment [13] was “inactive” each time. Moreover, the Potency result in experiment [11], in experiment [6] and in experiment [7] was “inactive” each time. Further, in [10], the compound was called inactive.

For `COC(=O)c1ccc2c(C(=Nc3ccc(N(C)C(=O)CN4CCN(C)CC4)cc3)c3ccccc3)c(O)[nH]c2c1`, the Potency entry in experiment [1], in [2] and in experiment [7] was “inactive” in each case. Besides, the Potency in experiment [3] is 148 nM (active); in experiment [4] it was 743 nM (active); in [12], 1.48 µM (active); in experiment [8], 18.7 µM (active); in [14], 13.2 µM (active); in experiment [15], 18.7 µM (active). In addition, the IC50 (viability decrease) in [9] was 4690 nM (active).

Turning to `CC(C)c1ccccc1Cc1cc(C(=O)Nc2ccc(S(=O)(=O)c3ccccc3C(C)(C)C)cc2)c(O)c(O)c1O`, the Potency result in experiment [1], in experiment [2], in experiment [8] and in experiment [15] was “inactive” throughout. Moreover, the Potency was 7430 nM (active) in experiment [3], 7430 nM (active) in experiment [4], 8.33 µM (active) in experiment [12] and 9.35 µM (active) in experiment [6].

With `CC(C)C[C@H](NC(=O)CNC(=O)c1cc(Cl)ccc1Cl)B(O)O`, the Potency entry in [1] and in experiment [2] was “inactive” throughout. Also, the Potency in experiment [3] was 264 nM (active); in experiment [4], 332 nM (active); in [12] it was 0.469 µM (active); in experiment [8], 0.132 µM (active); in experiment [14], 0.0935 µM (active); in experiment [15] it was 0.0833 µM (active). In addition, the Potency in experiment [16] is 0.187 µM (active); in experiment [6] it was 1.32 µM (active); in experiment [7], 418 nM (active). In addition, in experiment [9], the IC50 (viability decrease) is 16.6 nM (active).

`COC(=O)Nc1nc2ccc(C(=O)c3ccc(F)cc3)cc2[nH]1`: the Potency entry in [1] and in experiment [2] was “inactive” throughout. Further, the Potency in [3] is 743 nM (active); in experiment [4], 1050 nM (active); in experiment [12] it was 0.372 µM (active); in experiment [6], 418 nM (active) and 1.03 µM (active).

On to `Cn1c2ccccc2c2c3c(c4c5ccccc5n(CCC#N)c4c21)CNC3=O`, for which the Potency result in experiment [1] and in [2] was “inactive” in each case. For the same compound, the Potency in experiment [3] was 935 nM (active); in experiment [4] it was 1180 nM (active); in experiment [12], 4.69 µM (active); in experiment [6] it was 5.8 µM (active).

`Cc1[nH]nc2ccc(-c3cncc(OC[C@@H](N)Cc4ccccc4)c3)cc12`: the Potency result in [1] and in [2] was “inactive” each time. In addition, the Potency is 2090 nM (active) in experiment [3]; 1480 nM (active) in [4]; 7.43 µM (active) in experiment [8]; 9.35 µM (active) in [14]; 18.7 µM (active) in experiment [15]; 4.69 µM (active) in [16]. The Potency in experiment [6] was 2.35 µM (active) and 1.16 µM (active); in experiment [7], 8330 nM (active). In addition, the IC50 (viability decrease) in [9] is 935 nM (active).

As to `C=CC(=O)Nc1cc2c(Nc3ccc(F)c(Cl)c3)ncnc2cc1C#CC(C)(C)N1CCN(C)CC1`, the Potency result in [1] and in experiment [2] was “inactive” throughout. The Potency in experiment [3] was 1870 nM (active); in [5], 2.35 µM (active); in [12] it was 1.32 µM (active); in experiment [17], 16.6 µM (active); in experiment [8], 13.2 µM (active); in experiment [14], 5.26 µM (active). Further, the Potency was 6.62 µM (active) in [15]; 11.8 µM (active) in experiment [16]; 9.2 µM (active) in experiment [11]; 16.4 µM (active) in experiment [6]; 13200 nM (active) in [7]. Further, the IC50 (viability decrease) in experiment [9] was 6620 nM (active).

Regarding `Cc1ccc(NC(=O)C2(c3ccc4c(c3)OC(F)(F)O4)CC2)nc1-c1cccc(C(=O)O)c1`, the Potency entry in experiment [1], in experiment [2] and in experiment [11] was “inactive” each time. Besides, the Potency in experiment [3] is 52.6 nM (active); in experiment [4], 37.2 nM (active); in [12], 0.0526 µM (active); in [6], 526 nM (active) and inactive; in experiment [7] it was 37.2 nM (active).

With `COc1ccc(-n2nc(C(N)=O)c3c2C(=O)N(c2ccc(N4CCCCC4=O)cc2)CC3)cc1`, the Potency entry in experiment [1], in experiment [2], in [3], in experiment [4], in [6] and in [7] was “inactive” throughout.

On to `COCCn1c2c([n+](Cc3cnccn3)c1C)C(=O)c1ccccc1C2=O`, for which the Potency was 418 nM (active) in [1]; 1.32 µM (active) in experiment [2]; 2.1 nM (active) in experiment [3]; 0.0047 µM (active) in experiment [5]; 0.0053 µM (active) in experiment [12]; 0.0132 µM (active) in [17]. Further, the figures for the Potency in experiment [8], in experiment [15] and in [7] were 0.0264 µM (active), 0.105 µM (active) and 37.2 nM (active), respectively. Further, the Potency result in experiment [14] and in [16] was “inactive” each time. In addition, in experiment [9], the IC50 (viability decrease) is 6.6 nM (active).

Source of the values: PubChem BioAssay (NCATS).
